# Experimental data taken from PMC11062922 (Nature Chemical Biology, 2023).
# Read-outs that look alike come from different tables or passages of the source.
# Legend:
# MARK4 = conditions: read-out: apparent Kd, n = 1
# NTRK1 = conditions: read-out: apparent Kd, n = 1
# [1] = compound concentrations:100 nM and 1000 nM (sheet 'Lestaurtinib' of Supplementary Table 1),run:Lestaurtinib_02724_R3,Plate:MR021
# [2] = compound concentrations:100 nM and 1000 nM (sheet 'Lestaurtinib' of Supplementary Table 1),run:Lestaurtinib_02741_R2,Plate:MR023
# [3] = compound concentrations:100 nM and 1000 nM (sheet 'Lestaurtinib' of Supplementary Table 1),run:Lestaurtinib_02741_R3,Plate:MR023
# [4] = compound concentrations:100 nM and 1000 nM (sheet 'Lestaurtinib' of Supplementary Table 1),run:Lestaurtinib_02748_R1,Plate:MR024
substance,measurement,setting,value
Lestaurtinib,potency estimated from few doses,MARK4; [1],113 nM
same,potency estimated from few doses,MARK4; [2],144 nM
same,potency estimated from few doses,MARK4; [3],82.4 nM
same,potency estimated from few doses,MARK4; [4],151 nM
same,potency estimated from few doses,"MARK4; compound concentrations:100 nM and 1000 nM (sheet 'Lestaurtinib' of Supplementary Table 1),run:Lestaurtinib_02748_R2,Plate:MR024",97.8 nM
same,potency estimated from few doses,"MARK4; compound concentrations:100 nM and 1000 nM (sheet 'Lestaurtinib' of Supplementary Table 1),run:Lestaurtinib_02748_R3,Plate:MR024",98.7 nM
same,potency estimated from few doses,"MARK4; compound concentrations:100 nM and 1000 nM (sheet 'Lestaurtinib' of Supplementary Table 1),run:Lestaurtinib_02752_R1,Plate:MR025",84.2 nM
same,potency estimated from few doses,"MARK4; compound concentrations:100 nM and 1000 nM (sheet 'Lestaurtinib' of Supplementary Table 1),run:Lestaurtinib_02752_R3,Plate:MR025",113 nM
same,potency estimated from few doses,"MARK4; compound concentrations:100 nM and 1000 nM (sheet 'Lestaurtinib' of Supplementary Table 1),run:Lestaurtinib_02765_R1,Plate:MR026",86.1 nM
same,potency estimated from few doses,"MARK4; compound concentrations:100 nM and 1000 nM (sheet 'Lestaurtinib' of Supplementary Table 1),run:Lestaurtinib_02765_R3,Plate:MR026",95.3 nM
same,potency estimated from few doses,"MARK4; compound concentrations:100 nM and 1000 nM (sheet 'Lestaurtinib' of Supplementary Table 1),run:Lestaurtinib_02766_R1,Plate:MR027",154 nM
same,potency estimated from few doses,"MARK4; compound concentrations:100 nM and 1000 nM (sheet 'Lestaurtinib' of Supplementary Table 1),run:Lestaurtinib_02766_R2,Plate:MR027",63.6 nM
same,potency estimated from few doses,"MARK4; compound concentrations:100 nM and 1000 nM (sheet 'Lestaurtinib' of Supplementary Table 1),run:Lestaurtinib_02766_R3,Plate:MR027",76.7 nM
same,potency estimated from few doses,"MARK4; compound concentrations:100 nM and 1000 nM (sheet 'Lestaurtinib' of Supplementary Table 1),run:Lestaurtinib_02768_R1,Plate:MR028",92.1 nM
same,potency estimated from few doses,"MARK4; compound concentrations:100 nM and 1000 nM (sheet 'Lestaurtinib' of Supplementary Table 1),run:Lestaurtinib_02768_R3,Plate:MR028",80.6 nM
same,potency estimated from few doses,"MARK4; compound concentrations:100 nM and 1000 nM (sheet 'Lestaurtinib' of Supplementary Table 1),run:Lestaurtinib_02795_R1,Plate:MR022",115 nM
same,potency estimated from few doses,"MARK4; compound concentrations:100 nM and 1000 nM (sheet 'Lestaurtinib' of Supplementary Table 1),run:Lestaurtinib_02795_R2,Plate:MR022",157 nM
same,potency estimated from few doses,"MARK4; compound concentrations:100 nM and 1000 nM (sheet 'Lestaurtinib' of Supplementary Table 1),run:Lestaurtinib_02802_R2,Plate:MR029",86 nM
same,potency estimated from few doses,"MARK4; compound concentrations:100 nM and 1000 nM (sheet 'Lestaurtinib' of Supplementary Table 1),run:Lestaurtinib_02802_R3,Plate:MR029",77.8 nM
same,potency estimated from few doses,"MARK4; compound concentrations:100 nM and 1000 nM (sheet 'Lestaurtinib' of Supplementary Table 1),run:Lestaurtinib_02896_R2,Plate:MR030",141 nM
same,potency estimated from few doses,"MARK4; compound concentrations:100 nM and 1000 nM (sheet 'Lestaurtinib' of Supplementary Table 1),run:Lestaurtinib_02896_R3,Plate:MR030",87.4 nM
same,potency estimated from few doses,"MARK4; compound concentrations:100 nM and 1000 nM (sheet 'Lestaurtinib' of Supplementary Table 1),run:Lestaurtinib_03172_R1,Plate:MR031",86.8 nM
same,potency estimated from few doses,"MARK4; compound concentrations:100 nM and 1000 nM (sheet 'Lestaurtinib' of Supplementary Table 1),run:Lestaurtinib_03172_R2,Plate:MR031",297 nM
same,potency estimated from few doses,"MARK4; compound concentrations:100 nM and 1000 nM (sheet 'Lestaurtinib' of Supplementary Table 1),run:Lestaurtinib_03252_R1,Plate:MR032",41.6 nM
same,potency estimated from few doses,"MARK4; compound concentrations:100 nM and 1000 nM (sheet 'Lestaurtinib' of Supplementary Table 1),run:Lestaurtinib_03252_R2,Plate:MR032",59.5 nM
same,potency estimated from few doses,"MARK4; compound concentrations:100 nM and 1000 nM (sheet 'Lestaurtinib' of Supplementary Table 1),run:Lestaurtinib_03260_R1,Plate:MR033",469 nM
same,potency estimated from few doses,"MARK4; compound concentrations:100 nM and 1000 nM (sheet 'Lestaurtinib' of Supplementary Table 1),run:Lestaurtinib_03260_R2,Plate:MR033",609 nM
same,potency estimated from few doses,"MARK4; compound concentrations:100 nM and 1000 nM (sheet 'Lestaurtinib' of Supplementary Table 1),run:Lestaurtinib_03260_R3,Plate:MR033",165 nM
same,potency estimated from few doses,"NTRK1; compound concentrations:100 nM and 1000 nM (sheet 'Lestaurtinib' of Supplementary Table 1),run:Lestaurtinib_02339_R2,Plate:MR001",1580 nM
same,potency estimated from few doses,"NTRK1; compound concentrations:100 nM and 1000 nM (sheet 'Lestaurtinib' of Supplementary Table 1),run:Lestaurtinib_02339_R3,Plate:MR001",1910 nM
same,potency estimated from few doses,"NTRK1; compound concentrations:100 nM and 1000 nM (sheet 'Lestaurtinib' of Supplementary Table 1),run:Lestaurtinib_02364_R1,Plate:MR002",893 nM
same,potency estimated from few doses,"NTRK1; compound concentrations:100 nM and 1000 nM (sheet 'Lestaurtinib' of Supplementary Table 1),run:Lestaurtinib_02364_R2,Plate:MR002",971 nM
same,potency estimated from few doses,"NTRK1; compound concentrations:100 nM and 1000 nM (sheet 'Lestaurtinib' of Supplementary Table 1),run:Lestaurtinib_02364_R3,Plate:MR002",789 nM
same,potency estimated from few doses,"NTRK1; compound concentrations:100 nM and 1000 nM (sheet 'Lestaurtinib' of Supplementary Table 1),run:Lestaurtinib_02381_R1,Plate:MR004",763 nM
same,potency estimated from few doses,"NTRK1; compound concentrations:100 nM and 1000 nM (sheet 'Lestaurtinib' of Supplementary Table 1),run:Lestaurtinib_02381_R2,Plate:MR004",626 nM
same,potency estimated from few doses,"NTRK1; compound concentrations:100 nM and 1000 nM (sheet 'Lestaurtinib' of Supplementary Table 1),run:Lestaurtinib_02381_R3,Plate:MR004",1330 nM
same,potency estimated from few doses,"NTRK1; compound concentrations:100 nM and 1000 nM (sheet 'Lestaurtinib' of Supplementary Table 1),run:Lestaurtinib_02407_R1,Plate:MR005",1580 nM
same,potency estimated from few doses,"NTRK1; compound concentrations:100 nM and 1000 nM (sheet 'Lestaurtinib' of Supplementary Table 1),run:Lestaurtinib_02422_R1,Plate:MR006",1590 nM
same,potency estimated from few doses,"NTRK1; compound concentrations:100 nM and 1000 nM (sheet 'Lestaurtinib' of Supplementary Table 1),run:Lestaurtinib_02422_R2,Plate:MR006",1420 nM
same,potency estimated from few doses,"NTRK1; compound concentrations:100 nM and 1000 nM (sheet 'Lestaurtinib' of Supplementary Table 1),run:Lestaurtinib_02437_R2,Plate:MR007",1490 nM
same,potency estimated from few doses,"NTRK1; compound concentrations:100 nM and 1000 nM (sheet 'Lestaurtinib' of Supplementary Table 1),run:Lestaurtinib_02437_R3,Plate:MR007",113 nM
same,potency estimated from few doses,"NTRK1; compound concentrations:100 nM and 1000 nM (sheet 'Lestaurtinib' of Supplementary Table 1),run:Lestaurtinib_02438_R1,Plate:MR008",1000 nM
same,potency estimated from few doses,"NTRK1; compound concentrations:100 nM and 1000 nM (sheet 'Lestaurtinib' of Supplementary Table 1),run:Lestaurtinib_02438_R2,Plate:MR008",1530 nM
same,potency estimated from few doses,"NTRK1; compound concentrations:100 nM and 1000 nM (sheet 'Lestaurtinib' of Supplementary Table 1),run:Lestaurtinib_02443_R1,Plate:MR009",796 nM
same,potency estimated from few doses,"NTRK1; compound concentrations:100 nM and 1000 nM (sheet 'Lestaurtinib' of Supplementary Table 1),run:Lestaurtinib_02473_R1,Plate:MR010",695 nM
same,potency estimated from few doses,"NTRK1; compound concentrations:100 nM and 1000 nM (sheet 'Lestaurtinib' of Supplementary Table 1),run:Lestaurtinib_02473_R2,Plate:MR010",826 nM
same,potency estimated from few doses,"NTRK1; compound concentrations:100 nM and 1000 nM (sheet 'Lestaurtinib' of Supplementary Table 1),run:Lestaurtinib_02482_R2,Plate:MR011",894 nM
same,potency estimated from few doses,"NTRK1; compound concentrations:100 nM and 1000 nM (sheet 'Lestaurtinib' of Supplementary Table 1),run:Lestaurtinib_02482_R3,Plate:MR011",649 nM
same,potency estimated from few doses,"NTRK1; compound concentrations:100 nM and 1000 nM (sheet 'Lestaurtinib' of Supplementary Table 1),run:Lestaurtinib_02487_R2,Plate:MR012",1150 nM
same,potency estimated from few doses,"NTRK1; compound concentrations:100 nM and 1000 nM (sheet 'Lestaurtinib' of Supplementary Table 1),run:Lestaurtinib_02487_R3,Plate:MR012",921 nM
same,potency estimated from few doses,"NTRK1; compound concentrations:100 nM and 1000 nM (sheet 'Lestaurtinib' of Supplementary Table 1),run:Lestaurtinib_02496_R1,Plate:MR013",946 nM
same,potency estimated from few doses,"NTRK1; compound concentrations:100 nM and 1000 nM (sheet 'Lestaurtinib' of Supplementary Table 1),run:Lestaurtinib_02496_R2,Plate:MR013",1400 nM
same,potency estimated from few doses,"NTRK1; compound concentrations:100 nM and 1000 nM (sheet 'Lestaurtinib' of Supplementary Table 1),run:Lestaurtinib_02496_R3,Plate:MR013",828 nM
same,potency estimated from few doses,"NTRK1; compound concentrations:100 nM and 1000 nM (sheet 'Lestaurtinib' of Supplementary Table 1),run:Lestaurtinib_02566_R2,Plate:MR014",898 nM
same,potency estimated from few doses,"NTRK1; compound concentrations:100 nM and 1000 nM (sheet 'Lestaurtinib' of Supplementary Table 1),run:Lestaurtinib_02572_R1,Plate:MR015",810 nM
same,potency estimated from few doses,"NTRK1; compound concentrations:100 nM and 1000 nM (sheet 'Lestaurtinib' of Supplementary Table 1),run:Lestaurtinib_02572_R3,Plate:MR015",974 nM
same,potency estimated from few doses,"NTRK1; compound concentrations:100 nM and 1000 nM (sheet 'Lestaurtinib' of Supplementary Table 1),run:Lestaurtinib_02577_R2,Plate:MR016",1300 nM
same,potency estimated from few doses,"NTRK1; compound concentrations:100 nM and 1000 nM (sheet 'Lestaurtinib' of Supplementary Table 1),run:Lestaurtinib_02584_R2,Plate:MR017",1000 nM
same,potency estimated from few doses,"NTRK1; compound concentrations:100 nM and 1000 nM (sheet 'Lestaurtinib' of Supplementary Table 1),run:Lestaurtinib_02601_R1,Plate:MR018",1580 nM
same,potency estimated from few doses,"NTRK1; compound concentrations:100 nM and 1000 nM (sheet 'Lestaurtinib' of Supplementary Table 1),run:Lestaurtinib_02601_R2,Plate:MR018",673 nM
same,potency estimated from few doses,"NTRK1; compound concentrations:100 nM and 1000 nM (sheet 'Lestaurtinib' of Supplementary Table 1),run:Lestaurtinib_02601_R3,Plate:MR018",924 nM
same,potency estimated from few doses,"NTRK1; compound concentrations:100 nM and 1000 nM (sheet 'Lestaurtinib' of Supplementary Table 1),run:Lestaurtinib_02606_R2,Plate:MR019",1210 nM
same,potency estimated from few doses,"NTRK1; compound concentrations:100 nM and 1000 nM (sheet 'Lestaurtinib' of Supplementary Table 1),run:Lestaurtinib_02606_R3,Plate:MR019",1600 nM
same,potency estimated from few doses,"NTRK1; compound concentrations:100 nM and 1000 nM (sheet 'Lestaurtinib' of Supplementary Table 1),run:Lestaurtinib_02624_R1,Plate:MR020",1300 nM
same,potency estimated from few doses,"NTRK1; compound concentrations:100 nM and 1000 nM (sheet 'Lestaurtinib' of Supplementary Table 1),run:Lestaurtinib_02624_R2,Plate:MR020",614 nM
same,potency estimated from few doses,"NTRK1; compound concentrations:100 nM and 1000 nM (sheet 'Lestaurtinib' of Supplementary Table 1),run:Lestaurtinib_02624_R3,Plate:MR020",873 nM
same,potency estimated from few doses,"NTRK1; compound concentrations:100 nM and 1000 nM (sheet 'Lestaurtinib' of Supplementary Table 1),run:Lestaurtinib_02724_R2,Plate:MR021",691 nM
same,potency estimated from few doses,NTRK1; [1],628 nM
same,potency estimated from few doses,"NTRK1; compound concentrations:100 nM and 1000 nM (sheet 'Lestaurtinib' of Supplementary Table 1),run:Lestaurtinib_02741_R1,Plate:MR023",772 nM
same,potency estimated from few doses,NTRK1; [2],783 nM
same,potency estimated from few doses,NTRK1; [3],1330 nM
same,potency estimated from few doses,NTRK1; [4],922 nM
